Activity calls are given as the source filed them.

A short description of assay [1]: binders of probe aFSTL3 on microarray, primary screen, stem cell growth factor project, biochemical, small-molecule microarray, fluorescence 635/667 (AID 1064).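 Also: measures binding of the biotinylated anti-FSTL3 antibody to printed compounds.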 The conditions noted are these: higher = more signal.
A short description of assay [2]: binders from COS7 lysate, DM2A8 probe, primary screen, torsin A project, cell lysate, small-molecule microarray, fluorescence 635/667 (AID 1065). The following applies: higher = more signal, COS7 lysate expressing mutant human TOR1A.
The nature of assay [3]: binders of probe aFGF2 on microarray, primary screen, stem cell growth factor project, biochemical, small-molecule microarray, fluorescence 635/667 (AID 1067).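 Also: measures binding of biotinylated aFGF2 protein to printed compounds on slides; z-score merges feature fluorescence and signal-to-noise across triplicate slides.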 The conditions noted are these: higher = more signal.
Assay [4] is described as follows: binders of probe aFGF10 on microarray, primary screen, stem cell growth factor project, biochemical, small-molecule microarray, fluorescence 635/667 (AID 1071).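 Also: score merges 667 nm spot intensity and signal to noise from triplicate slides.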 The following applies: higher = more signal.
The target of assay [5] is Neurogenic locus notch homolog protein 2 (Homo sapiens) (UniProt Q04721). Description: Notch2 binders on small-molecule microarrays, primary screen, biochemical, small-molecule microarray, 635 nm fluorescence, stem cell growth factors (AID 1073). The conditions noted are these: Notch2 binding, higher = more signal.
Neurogenic locus notch homolog protein 2 (Homo sapiens), sequence (Q04721 whole entry, looked up, canonical isoform): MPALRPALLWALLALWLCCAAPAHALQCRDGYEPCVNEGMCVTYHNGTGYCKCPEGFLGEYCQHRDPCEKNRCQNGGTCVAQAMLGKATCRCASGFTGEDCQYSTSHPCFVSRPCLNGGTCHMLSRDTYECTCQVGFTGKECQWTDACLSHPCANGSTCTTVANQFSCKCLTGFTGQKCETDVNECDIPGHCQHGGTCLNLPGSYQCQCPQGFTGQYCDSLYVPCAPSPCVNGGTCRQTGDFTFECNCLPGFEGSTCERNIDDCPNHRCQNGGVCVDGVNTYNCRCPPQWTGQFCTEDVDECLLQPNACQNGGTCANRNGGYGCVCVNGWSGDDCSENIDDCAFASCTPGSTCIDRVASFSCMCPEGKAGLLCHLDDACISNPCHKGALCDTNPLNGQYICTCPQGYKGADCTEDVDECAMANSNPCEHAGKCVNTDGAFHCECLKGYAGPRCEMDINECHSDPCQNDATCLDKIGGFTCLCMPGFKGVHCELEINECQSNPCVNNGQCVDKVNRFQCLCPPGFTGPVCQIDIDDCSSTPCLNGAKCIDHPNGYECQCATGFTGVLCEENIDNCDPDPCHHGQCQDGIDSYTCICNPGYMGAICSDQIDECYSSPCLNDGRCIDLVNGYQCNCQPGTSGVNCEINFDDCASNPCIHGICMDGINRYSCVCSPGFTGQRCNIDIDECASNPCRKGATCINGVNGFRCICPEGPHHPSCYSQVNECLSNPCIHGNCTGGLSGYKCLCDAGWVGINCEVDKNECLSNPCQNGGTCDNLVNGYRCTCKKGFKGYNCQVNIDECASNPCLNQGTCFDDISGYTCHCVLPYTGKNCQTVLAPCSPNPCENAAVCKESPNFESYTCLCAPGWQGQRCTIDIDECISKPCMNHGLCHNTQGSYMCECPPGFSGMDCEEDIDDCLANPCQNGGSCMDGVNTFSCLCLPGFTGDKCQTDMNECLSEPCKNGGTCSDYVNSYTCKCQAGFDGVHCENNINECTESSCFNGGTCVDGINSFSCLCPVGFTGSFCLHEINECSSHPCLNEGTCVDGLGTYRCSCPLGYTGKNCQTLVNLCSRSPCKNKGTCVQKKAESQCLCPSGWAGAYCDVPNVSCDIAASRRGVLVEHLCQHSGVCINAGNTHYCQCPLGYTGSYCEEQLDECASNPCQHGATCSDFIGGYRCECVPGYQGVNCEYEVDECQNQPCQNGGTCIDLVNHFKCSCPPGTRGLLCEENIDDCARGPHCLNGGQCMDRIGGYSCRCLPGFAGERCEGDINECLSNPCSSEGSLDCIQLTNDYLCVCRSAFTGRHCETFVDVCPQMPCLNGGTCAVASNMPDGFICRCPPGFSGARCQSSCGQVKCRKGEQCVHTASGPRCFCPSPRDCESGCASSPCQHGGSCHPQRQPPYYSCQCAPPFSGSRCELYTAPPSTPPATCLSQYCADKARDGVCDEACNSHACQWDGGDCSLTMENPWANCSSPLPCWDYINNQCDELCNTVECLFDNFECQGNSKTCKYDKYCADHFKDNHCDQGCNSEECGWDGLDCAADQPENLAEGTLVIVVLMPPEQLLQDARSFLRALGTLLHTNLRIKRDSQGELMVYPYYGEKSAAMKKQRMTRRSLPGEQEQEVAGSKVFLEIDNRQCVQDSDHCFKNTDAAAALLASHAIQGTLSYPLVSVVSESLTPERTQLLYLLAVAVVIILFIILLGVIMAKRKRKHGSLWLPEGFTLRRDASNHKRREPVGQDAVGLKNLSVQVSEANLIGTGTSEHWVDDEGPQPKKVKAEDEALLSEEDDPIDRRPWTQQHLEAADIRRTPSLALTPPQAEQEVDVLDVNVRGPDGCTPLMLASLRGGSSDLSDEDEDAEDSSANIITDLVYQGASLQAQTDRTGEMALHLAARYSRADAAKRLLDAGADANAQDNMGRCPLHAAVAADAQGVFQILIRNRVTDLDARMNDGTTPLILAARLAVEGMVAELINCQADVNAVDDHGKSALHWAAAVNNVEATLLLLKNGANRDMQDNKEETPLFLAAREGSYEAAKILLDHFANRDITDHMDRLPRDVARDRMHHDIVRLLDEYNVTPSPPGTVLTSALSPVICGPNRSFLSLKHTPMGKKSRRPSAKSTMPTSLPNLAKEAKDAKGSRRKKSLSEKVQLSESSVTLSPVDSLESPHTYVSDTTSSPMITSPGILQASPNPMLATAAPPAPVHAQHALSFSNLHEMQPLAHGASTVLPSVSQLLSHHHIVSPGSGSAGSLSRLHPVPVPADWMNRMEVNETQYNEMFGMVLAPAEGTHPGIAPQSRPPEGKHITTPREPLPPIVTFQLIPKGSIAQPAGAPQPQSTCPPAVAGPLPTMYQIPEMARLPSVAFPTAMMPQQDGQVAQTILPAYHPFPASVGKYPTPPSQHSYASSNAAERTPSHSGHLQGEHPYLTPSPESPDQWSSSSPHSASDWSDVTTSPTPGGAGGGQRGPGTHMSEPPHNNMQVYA
Assay [6] addresses Pro-neuregulin-1, membrane-bound isoform (Homo sapiens) (UniProt Q02297). Put plainly: NRG1 binders on small-molecule microarrays, primary screen, psychiatric disease protein project, biochemical, small-molecule microarray, fluorescence 635/667 (AID 1075).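 Also: score combines 667 nm spot fluorescence with signal to noise.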 The following applies: NRG1 binding, 635 nm fluorescence, higher = more signal.
Assay [7] has as its system Neuregulin-1 EGF-like domain. Description: binders of neuregulin-1 EGF-like domain, primary screen, biochemical, small-molecule microarray, 635 nm fluorescence (AID 1081).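 Also: binding of the protein to compounds printed on small-molecule microarray slides.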 The following applies: small-molecule microarray binding, higher = more signal.
A short description of assay [8]: FRG1 promoter luciferase signal modulators, primary screen, FRG1 inhibition for FSHD, cell-based, C2C12 myotubes, firefly/Renilla luciferase, luminescence (AID 1084). The conditions noted are these: higher = more signal, called active from +8 up or from −8 down.
The nature of assay [9]: binders of probe aFST on microarray, primary screen, stem cell growth factor project, biochemical, small-molecule microarray, fluorescence 635/667 (AID 1086).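 Also: score merges 667 nm fluorescence with signal-to-noise of each printed compound spot.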 The following applies: higher = more signal.
The nature of assay [10]: binders of probe aHhip on microarray, primary screen, stem cell growth factor project, biochemical, small-molecule microarray, fluorescence 635/667 (AID 1087).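 Also: score merges spot fluorescence at 667nm with spot signal to noise ratio.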 The conditions noted are these: higher = more signal.

Pro-neuregulin-1, membrane-bound isoform (Homo sapiens), sequence (Q02297 whole entry, looked up, the tested form may be a part, canonical isoform): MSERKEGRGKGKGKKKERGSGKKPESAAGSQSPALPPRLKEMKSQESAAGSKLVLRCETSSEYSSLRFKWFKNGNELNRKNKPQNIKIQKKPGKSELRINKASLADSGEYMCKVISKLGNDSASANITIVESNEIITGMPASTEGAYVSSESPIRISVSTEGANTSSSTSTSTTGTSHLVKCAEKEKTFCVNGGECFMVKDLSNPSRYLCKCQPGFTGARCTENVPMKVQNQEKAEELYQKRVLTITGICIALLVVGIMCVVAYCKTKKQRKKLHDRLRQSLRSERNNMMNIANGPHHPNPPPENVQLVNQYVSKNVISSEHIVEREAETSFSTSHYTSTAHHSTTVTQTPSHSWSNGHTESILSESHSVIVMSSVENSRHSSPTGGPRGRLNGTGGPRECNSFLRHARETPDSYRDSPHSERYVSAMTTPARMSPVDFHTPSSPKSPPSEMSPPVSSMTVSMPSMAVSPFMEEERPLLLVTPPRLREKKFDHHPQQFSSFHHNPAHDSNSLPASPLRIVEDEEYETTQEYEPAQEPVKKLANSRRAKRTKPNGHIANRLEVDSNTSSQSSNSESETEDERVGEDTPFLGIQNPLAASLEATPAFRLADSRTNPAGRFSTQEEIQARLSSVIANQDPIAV

For the compound `O=C1O[C@@H](c2ccccc2)[C@@H](c2ccccc2)N2[C@@H](c3ccc(O)cc3)[C@]3(C(=O)Nc4ccc(C#CCCO)cc43)[C@@H](C(=O)O)[C@H]12`, the composite z-score is 3.16 in [1]; 0.489 in assay [2]; 0.548 in [3]; 0.306 in [4]; 0.725 in [5]; 1.91 in assay [6]. Further, the results for the composite z-score in [7], in assay [9] and in [10] were 1.07, 2.44 and 1.69, respectively. In addition, in [8], the z-score is -0.55 (inactive).

As for `COC(=O)[C@@]1(Cc2ccc(OC)cc2)[C@H]2c3cc(C(=O)N4CCCC4)n(CCN4CCOCC4)c3C[C@H]2CN1C(=O)c1ccccc1`, the composite z-score came out at 2.56 in assay [1]; 0.553 in [2]; 1.01 in assay [3]; 1.47 in [4]; 1.59 in assay [5]; 2.23 in [6]. Also, the composite z-score was 1.37 in [7], 2.71 in [9] and 3.48 in assay [10]. Moreover, the z-score in assay [8] is 0.877 (inactive).

Consider `Oc1ccc2cc[n+](Cc3cccc(OC(F)(F)F)c3)cc2c1`, for which the composite z-score was -0.446 in assay [1]; 1.77 in assay [2]; -0.0841 in assay [3]; -0.0974 in assay [4]; 0.0892 in assay [5]; -0.322 in assay [6]. Besides, the results for the composite z-score in assay [7], in assay [9] and in assay [10] were 0.921, 0.191 and 0.0749, respectively. For the same compound, the z-score in [8] is 0.498 (inactive).

For the compound `O=C1OCCC=C[C@H]2OC34C=CCN(CCN5CCOCC5)C(=O)[C@H]3N(CCO)C(=O)[C@@H]4C12` (stereo not given in full), the composite z-score in assay [1] was -0.217; in assay [2] it was 1.12; in assay [3], -0.179; in [4], 0.127; in assay [5] it was -0.621; in assay [6] it was -0.714. The composite z-score was 0.916 in assay [7], -0.569 in assay [9] and -0.489 in [10]. In addition, in [8], the z-score is -0.0663 (inactive).

With `O=c1cccc(-c2ccc3ccccc3c2)o1`, the composite z-score is 0.636 in [1]; -0.0452 in [2]; 0.114 in assay [3]; -0.183 in [4]; -0.383 in [5]; -0.288 in assay [6]. Moreover, the composite z-score in assay [7] is -0.602; in assay [9], 0.389; in assay [10] it was -0.0022. Also, the z-score in assay [8] is 7.42 (inactive).

`C=CCC(OC(C)=O)[C@@H]1[C@@H](N(Cc2ccc(-c3ccccc3)cc2)C(=O)c2ccc(C)cc2)c2cc(OCCCO)ccc2N1C(=O)c1ccc2ccccc2n1` (stereo not given in full): the composite z-score was -0.131 in assay [1]; 0.42 in assay [2]; -0.0434 in [3]; 0.199 in assay [4]; 0.0291 in assay [5]; 0.676 in assay [6]. The composite z-score in assay [7] is -0.325; in assay [9], 0.13; in [10], 0.154. Also, in assay [8], the z-score is -1.24 (inactive).

Take `C=CCC(OC(C)=O)[C@@H]1[C@@H](N(Cc2ccc(-c3cccc(C(F)(F)F)c3)o2)C(=O)c2ccc(C)cc2)c2cc(OCCCO)ccc2N1C(=O)c1ccc2ccccc2n1` (stereo not given in full): the composite z-score in [1] is 0.172; in [2], 0.0875; in assay [3] it was -0.036; in assay [4], 0.515; in assay [5] it was 0.126; in assay [6] it was 0.147. The composite z-score in [7] was determined as 0.118; in [9] it was 0.361; in assay [10], 0.0373. For the same compound, the z-score in assay [8] is -0.352 (inactive).

For the compound `COC(=O)[C@@]1(Cc2ccc(F)cc2)[C@H]2c3cc(C(=O)N(C)C)n(CCc4c[nH]c5ccc(OC)cc45)c3C[C@H]2CN1C(=O)c1ccccc1`, the composite z-score was 1.1 in [1]; 1.29 in assay [2]; 0.181 in assay [3]; 0.175 in [4]; 1.37 in assay [5]; 0.88 in assay [6]. The composite z-score in assay [7] came out at 1.36; in assay [9] it was 1.34; in [10], 0.836. In addition, the z-score in assay [8] was 1.59 (inactive).

As to `COc1c(C)cc(-c2cc3c(c(-c4ccccc4)n2)[Si](C(C)C)(C(C)C)O[C@H]3c2ccccc2)cc1C`, the composite z-score is -0.409 in assay [1]; -0.103 in assay [2]; -0.103 in assay [3]; 0.235 in assay [4]; 0.234 in [5]; -0.0051 in assay [6]. Also, the composite z-score is -0.438 in [7], 0.291 in assay [9] and 0.0373 in assay [10]. Further, in assay [8], the z-score is 0.361 (inactive).

In the case of `C=CCNC(=O)[C@H]1[C@@H]2C(=O)O[C@@H](c3ccccc3)[C@@H](c3ccccc3)N2[C@@H](c2ccc(OCCO)cc2)[C@]12C(=O)N(C(=O)OCCOC)c1ccc(C#CC3(O)CCCCCC3)cc12`, the composite z-score in [1] was -0.0322; in assay [2], 1.14; in assay [3], -0.0627; in assay [4], 0.527; in assay [5] it was 1.03; in assay [6], 0.764. The composite z-score in assay [7] was 1.31; in assay [9] it was 0.422; in assay [10], 0.113. The z-score in assay [8] was -0.313 (inactive).

Take `C=CCN1C(=O)[C@@]2(O[C@@H](CCO)[C@H]([Si](C)(C)c3ccc(OC)cc3)[C@H]2C)c2cc(NC(C)=O)ccc21`: the composite z-score in assay [1] was -0.412; in [2], 0.299; in [3], -0.0887; in [4], 1.19; in [5], 1.07; in assay [6], 0.864. For the same compound, the composite z-score in [7] worked out at 1.2; in assay [9] it was 0.55; in assay [10] it was 0.294. Besides, the z-score in assay [8] was -0.174 (inactive).

With `C=CCOC(=O)[C@@H]1[C@H]2C(=O)O[C@H](c3ccccc3)[C@H](c3ccccc3)N2[C@H](c2ccc(OCCOC(=O)[C@H]3C[C@H]4C(=O)N[C@@H](CC(C)C)C(=O)N4[C@H]3c3cccc(OCCO)c3)cc2)[C@@]12C(=O)Nc1ccc(I)cc12`, the composite z-score in assay [1] was -0.187; in assay [2], 0.83; in assay [3], -0.0232; in [4] it was 0.81; in [5], 0.809; in assay [6] it was 0.71. In addition, the composite z-score in [7] is 1.27; in assay [9] it was 0.186; in assay [10], -0.0296. Moreover, in [8], the z-score is 1.6 (inactive).

As for `CC(=O)NCCCC[C@@H]1NC(=O)[C@@H]2C[C@H](C(=O)NCc3ccc(F)cc3)[C@H](c3ccc(O)cc3)N2C1=O`, the composite z-score in [1] was 0.114; in [2], 0.798; in assay [3] it was 0.0377; in [4] it was 0.639; in assay [5], -0.326; in assay [6], 0.772. For the same compound, the composite z-score is 1.47 in assay [7], -0.21 in assay [9] and -0.0994 in assay [10]. The z-score in [8] is -0.0693 (inactive).

For `CC[C@@H]1C=C(C(=O)O)[C@H](c2ccc(C(C)C)cc2)N1S(=O)(=O)c1ccc(C)cc1`, the composite z-score was 0.341 in [1]; 1.41 in assay [2]; 0.412 in assay [3]; 1.12 in assay [4]; 1.75 in [5]; 1.91 in [6]. The composite z-score in [7] turned out to be 0.908; in [9] it was 1.64; in assay [10], 0.0401. Besides, in [8], the z-score is -2.32 (inactive).

As for `CN1C(=O)C2C=CC(C(O)c3ccccc3)N(NC(=O)OC(C)(C)C)C2C1=O` (stereo not given), the composite z-score is -0.366 in assay [1]; 0.583 in [2]; 0.0728 in assay [3]; 0.268 in [4]; 1.34 in assay [5]; 0.871 in assay [6]. Moreover, the values for the composite z-score in assay [7], in [9] and in assay [10] were 0.792, 0.868 and -0.0645, respectively. In assay [8], the z-score was 1.82 (inactive).

For the compound `C[N+](C)(C)CCCC[C@@H]1NC(=O)[C@H]2C[C@@H](C(=O)O)[C@@H](c3cccc(OCCO)c3)N2C1=O`, the composite z-score was found to be 2.11 in assay [1]; 1.85 in assay [2]; 0.676 in [3]; 0.788 in [4]; 1.01 in assay [5]; 2.81 in [6]. Also, the composite z-score is 1.44 in assay [7], 1.65 in assay [9] and 1.88 in [10]. Besides, the z-score in assay [8] is -0.698 (inactive).

The values above are taken from PubChem BioAssay.
